# Screening results: PubChem BioAssay, National Center for Advancing Translational Sciences (NCATS)
# ERK EGF inh: blocks ERK signaling stimulated by EGF; Potency, µM (titrated, usually from 11.5 µM), for the others: top-dose activity change, negative = inhibition, most hits filed as inhibitors; HEK293-V1b, EGF-stimulated phospho-ERK AlphaScreen; 130,000 compounds, 0.41% hits; active = well fitted inhibition curve with a large enough effect;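 also: plate controls were stimulated vehicle wells for no effect and unstimulated vehicle basal for full effect; nearly all actives have a fitted effect of over 55% in size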
#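 Stably V1b-transfected HEK293 cells; 30 min compound, then EGF 25 nM final for 5 min at 37C; 10 min lysis; phospho-ERK by AlphaScreen after 5 hr beads at room temperature.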
# * marks the source's active call; other numbers are inactive results; [ ] = dose if it differs, or a comment. The entries come from a sample that favours hits as a whole. Potency is read from the fitted curve at half-maximal effect.
SMILES,ERK EGF inh
COC(=O)Cc1ccc(NC(=S)NCCO)cc1,-6%[57.5 µM]
CC(C)=CCC/C(C)=C/CC/C(C)=C/CSCC(=O)O,15%
Nc1ncnc2c1c(I)cn2C1OC(CO)C(O)C1O (configuration not stated),15%
CN1CCN(CC(=O)NN2CC(=O)N(c3ccc(F)cc3)CC2=O)CC1,2%[57.5 µM]
CC(O)C(NS(=O)(=O)c1ccc(Cl)cc1)C(=O)OCC(=O)c1c[nH]c2ccccc12 (configuration not stated),9%
CCOc1cc(/C=N/N=C(N)N)ccc1OCc1ccc(Cl)cc1,32µM*
COc1c(-c2coc3cc4c(cc3c2=O)CC(O)C(C)(C)O4)ccc2c1C=CC(C)(C)O2 (configuration not stated),13µM*
CC(=O)c1cccc(NC(=O)Nc2csc3c2CCCC3)c1,25µM*
COc1cccc(-c2nnc(NC(=O)c3ccc4ncsc4c3)o2)c1,1%
COC(=O)c1ccccc1NC(=O)COC(=O)[C@H](C)NC(N)=O,1%[57.5 µM]
O=C(O[C@@H]1Cc2c(O)cc(O)cc2OC1c1ccc(O)c(O)c1)c1cc(O)c(O)c(O)c1 (some centres not stated),13%
COC(=O)CCC(C)C1CCC2C3C(C[C@H](O)C12C)C1(C)CC[C@@H](O)CC1C[C@H]3O (some centres not stated),5%
CC(=O)N(OCc1ccccc1)[C@@H]1c2cc(C#N)ccc2OC(C)(C)[C@H]1O,0%
COC(=O)c1cccc(Nc2nc(-c3cccnc3)nc3ccccc23)c1,-6%[57.5 µM]
O=C(NC1CCCC1)c1cc(COc2ccc3ncccc3c2)on1,-10%[57.5 µM]
O=C(CNS(=O)(=O)c1ccccc1)Nc1cccc([N+](=O)[O-])c1,0%
[N-]=[N+]=Nc1nc2c(N)ncnc2n1C1OC(CO)C(O)C1O (configuration not stated),24%
c1coc(CNc2ncnc3[nH]ncc23)c1,-2%[57.5 µM]
NNC(=O)c1csc(Cc2c(Cl)sc3ccc(Cl)cc23)n1,27%[57.5 µM]
c1coc(CN(Cc2ccco2)c2ncnc3c2oc2ccccc23)c1,18µM*
O=C1NCCN1c1ncc([N+](=O)[O-])s1,-3%[25.7 µM]
O=C1/C(=C\c2ccc(-c3ccccc3[N+](=O)[O-])o2)C(c2ccccc2)=NN1c1ccccc1,28µM*
O=C1c2cccc3c(N4CCCCC4)ccc(c23)C(=O)N1c1ccccc1O,0%
N#C/C(=C\c1ccco1)C(=O)NCc1ccccc1,-3%
Nc1ncnc2c1[nH]c(=O)n2C1CC(O)C(CO)O1 (configuration not stated),21%
SMILES,ERK EGF inh
CN1[C@@H]2CC(OC(=O)[C@H](CO)c3ccccc3)C[C@@H]1[C@H]1O[C@H]12 (some centres not stated),-8%
Cn1nc(-c2ccccc2)c(N2CCCCC2)cc1=O,6%
COC(=O)c1nnc(C(=O)NCc2ccccc2)c2[nH]c3ccc(OC)cc3c12,-2%
CN1CCN(CC(O)COCCOc2ccc(Br)cc2)CC1 (configuration not stated),-3%
CC12CC3CC(C)(C1)CC(NCc1ccncc1)(C3)C2,-1%
COCCn1c(=O)c(-c2ccc(Cl)cc2)nc2cnc(OC)nc21,1%
COC1OC(CO)C(OC2OC(C(=O)O)C(OC3OC(COS(=O)(=O)O)C(OC4OC(C(=O)O)C(OC5OC(CO)C(OC6OC(C(=O)O)C(OC7OC(COS(=O)(=O)O)C(OC8OC(C(=O)O)=C[C@H](O)C8OS(=O)(=O)O)C(O)C7NC(C)=O)[C@@H](O)C6O)C(O)C5NC(C)=O)[C@@H](O)C4O)C(O)C3NC(C)=O)[C@@H](O)C2O)C(O)C1NC(C)=O (some centres not stated),26%
O=C(COC(=O)/C=C/C(=O)N1CCN(c2ccccc2)CC1)NC(c1ccccc1)c1ccccc1,2%
N#CCCn1c(=O)c(-c2ccccc2)nc2cnc(N3CCNCC3)nc21,8%
O=C(c1ccco1)N1CCC2(CC1)CCN(c1cccc(-c3ccccc3)c1)CC2,8%
O=[N+]([O-])c1ccc(Sc2cccc[n+]2[O-])c2nonc12,25µM*
COc1ccc(C(=O)/C=C/c2ccccc2)cc1,2%
CCOC(=O)C1CCN(C2=C(NS(=O)(=O)c3ccc(Cl)cc3)C(=O)c3ccccc3C2=O)CC1,32µM*
COc1cccc(Cn2c(=O)c(-c3cccc(F)c3)nc3cncnc32)c1,-4%
COc1cccc2c1C(=O)c1c(O)c3c(c(O)c1C2=O)C[C@](O)(C(=O)CO)C[C@H]3O[C@@H]1C[C@H](N)[C@H](O)[C@H](C)O1,-2%[25.7 µM]
CCCn1c(-c2ccc(F)cc2)nc2c(NCCN3CCSCC3)nc(C)nc21,5%
O=C(c1cc(COc2ccc3ncccc3c2)on1)N1CCCCCC1,-2%
Cc1ccc(CN=c2c([N+](=O)[O-])nn(-c3ccc4c(c3)OCCO4)n2O)cc1,9%
Cc1cc(=O)c2c(O)c3c(O)cc(=O)c4c3c3c(cc(O)c1c23)C(C)(C)C=4O,-15%
Cc1cc(-c2ccccc2)nc2cc(C(=O)NCCCn3ccnc3)nn12,-2%
NS(=O)(=O)c1ccc(Oc2ccc(S(N)(=O)=O)cc2)cc1,-10%
Cc1noc(C)c1-c1ccc2ncnc(NCc3ccccc3)c2c1,24%
N#C/C(=N\Nc1ccccc1[N+](=O)[O-])C(=N)N1CCCCC1,6%
CCOC(=O)C(CCc1ccccc1)NC(C)C(=O)N1Cc2ccccc2CC1C(=O)O (configuration not stated),13%
CC(=O)OCC1OC(Oc2cc(OC(C)=O)c3c(=O)cc(-c4ccc(OC(C)=O)c(OC(C)=O)c4)oc3c2)C(OC(C)=O)C(OC(C)=O)C1OC(C)=O (configuration not stated),-3%
SMILES,ERK EGF inh
OC1(CNCc2cn[nH]c2-c2cc3ccccc3o2)CCCCC1,-1%
CC[C@H]1C2=C3C(CC[C@H]4C(OCc5ccc(F)cc5C(F)(F)F)OC[C@](C)([C@@H]34)N(C(=O)OC(C)(C)C)C2)C(COC)C1COC (some centres not stated),-2%
COc1ccc(N2C(=O)C3C(c4ccc(C(=O)O)cc4)NC(Cc4ccccc4)(C(=O)O)C3C2=O)c([N+](=O)[O-])c1 (configuration not stated),-5%
COc1ccc([C@@H]2OC2(C(N)=O)C(N)=O)cc1,10%[57.5 µM]
O=C(CSc1nc2ccccc2c(=O)n1-c1ccccc1)N1CCc2ccccc2C1,28µM*
O=S(=O)(Nc1ncnc2sc3c(c12)CCC3)c1cc(F)ccc1F,-12%[57.5 µM]
CCc1ccccc1NC(=S)NCC1CCN(c2ccc(OC)cc2)C1 (configuration not stated),14µM*
N#CCCN1CCCc2cc(N=Nc3ccc(C(F)(F)F)cc3)ccc21,22µM*
CC(C)c1ccc(/C=C/C(=O)Nc2ccc(CN3CCOCC3)cc2)cc1,35µM*
CN(C)CCCN(C(=O)COc1ccccc1)c1nc2ccc(Cl)cc2s1,-2%
O=Nc1c(-c2c(O)[nH]c3cc(Br)ccc23)[nH]c2ccccc12,28µM*
COc1ccc(/C=N/NC(=O)c2cccnc2)cc1COc1ccc([N+](=O)[O-])cc1,22µM*
CCCn1c(-c2ccc(F)cc2)nc2c(NCCCN3CCCCC3C)nc(C)nc21 (configuration not stated),0%
Cc1cccc(C)c1NC(=S)N1CCC(c2ccccc2)C1 (configuration not stated),-10%
O=C1c2cccc3cccc(c23)N1Cc1ccc(F)cc1,-3%
